# Data: the supplement of paper PMC8728848
# About 410 targets per protein were measured; listed, in parts, are those with the strongest signals and a random draw of the rest.
# Tests used:
# Assay in all cases: glycan array binding signal (z-score within array); higher = stronger binding
# Conditions in all cases: glycan notation: IUPAC condensed, linker removed
# [1] = biological target: Fuc(a1-2)Gal(b1-3)GalNAc(b1-3)Gal
# Outline: (§1)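 From the Consortium for Functional Glycomics database, 3228 arrays were curated, keeping only those whose protein sequence was available. Binding is given as a within-array Z-score averaged across arrays sharing a protein sequence and across linkers. Negative Z-scores can be read as non-binding.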
# [2] = biological target: Fuc(a1-2)Gal(b1-4)[Fuc(a1-3)]GlcNAc
# Outline: as §1
# [3] = biological target: Fuc(a1-2)[Gal(a1-3)]Gal(b1-4)[Fuc(a1-3)]GlcNAc
# Outline: as §1
# [4] = biological target: Gal(b1-3)[Fuc(a1-4)]GlcNAc(b1-3)Gal(b1-4)GlcNAc
# Outline: as §1
# [5] = biological target: Gal(b1-3)[Fuc(a1-4)]GlcNAc(b1-3)Gal(b1-4)[Fuc(a1-3)]GlcNAc
# Outline: as §1
# [6] = biological target: Gal3S(b1-4)Glc
# Outline: as §1
# [7] = biological target: Gal3S(b1-4)Glc6S
# Outline: as §1
# [8] = biological target: Gal3S(b1-4)GlcNAc
# Outline: as §1
# [9] = biological target: Gal3S(b1-4)GlcNAc6S
# Outline: as §1
# [10] = biological target: Gal3S6S(b1-4)GlcNAc
# Outline: as §1
# [11] = biological target: Gal6S(b1-4)GlcNAc
# Outline: as §1
# [12] = biological target: GlcNAc(a1-3)Gal(b1-4)GlcNAc
# Outline: as §1
# [13] = biological target: GlcNAc(b1-3)[GlcNAc(b1-6)]GalNAc
# Outline: as §1
# [14] = biological target: GlcNAc(b1-4)[GlcNAc(b1-6)]GalNAc
# Outline: as §1
# [15] = biological target: Man(a1-2)Man(a1-3)[Man(a1-2)Man(a1-6)]Man(a1-6)[Man(a1-3)[Man(a1-6)]Man(a1-6)]Man(b1-4)GlcNAc(b1-4)GlcNAc
# Outline: as §1
# [16] = biological target: Neu5Ac(a2-3)GalNAc
# Outline: as §1
# [17] = biological target: Neu5Ac(a2-3)GalNAc(b1-4)GlcNAc
# Outline: as §1
# [18] = biological target: Neu5Ac(a2-3)[GalNAc(b1-4)]Gal(b1-4)Glc
# Outline: as §1
# [19] = biological target: Neu5Ac(a2-6)Gal(b1-4)Glc
# Outline: as §1
# [20] = biological target: Neu5Gc(a2-3)Gal(b1-4)[Fuc(a1-3)]GlcNAc
# Outline: as §1
# [21] = biological target: Fuc(b1-3)GlcNAc
# Outline: as §1
# [22] = biological target: Gal(a1-3)Gal(b1-4)GlcNAc
# Outline: as §1
# [23] = biological target: Gal(a1-3)GalNAc
# Outline: as §1
# [24] = biological target: Gal(b1-4)GlcNAc(b1-3)GalNAc
# Outline: as §1
# [25] = biological target: GlcNAc(b1-2)Gal(b1-3)GalNAc
# Outline: as §1
# [26] = biological target: GlcNAc(b1-4)GlcNAc(b1-4)GlcNAc
# Outline: as §1
# [27] = biological target: Neu5Ac(a2-3)Gal(b1-3)GalNAc
# Outline: as §1
# [28] = biological target: Neu5Ac(a2-3)Gal(b1-3)[Neu5Ac(a2-3)Gal(b1-4)]GlcNAc
# Outline: as §1
# [29] = biological target: Neu5Ac(a2-3)Gal(b1-4)[Fuc(a1-3)]GlcNAc(b1-3)Gal(b1-4)[Fuc(a1-3)]GlcNAc(b1-3)Gal(b1-4)[Fuc(a1-3)]GlcNAc
# Outline: as §1
# [30] = biological target: Neu5Ac(a2-8)Neu5Ac(a2-8)Neu5Ac
# Outline: as §1
# [31] = biological target: Neu5Gc(a2-3)Gal(b1-3)[Fuc(a1-4)]GlcNAc
# Outline: as §1
# [32] = biological target: Neu5Gc(a2-3)Gal(b1-4)Glc
# Outline: as §1
Binder,glycan array binding signal (z-score) [1],glycan array binding signal (z-score) [2],glycan array binding signal (z-score) [3],glycan array binding signal (z-score) [4],glycan array binding signal (z-score) [5],glycan array binding signal (z-score) [6],glycan array binding signal (z-score) [7],glycan array binding signal (z-score) [8],glycan array binding signal (z-score) [9],glycan array binding signal (z-score) [10],glycan array binding signal (z-score) [11],glycan array binding signal (z-score) [12],glycan array binding signal (z-score) [13],glycan array binding signal (z-score) [14],glycan array binding signal (z-score) [15],glycan array binding signal (z-score) [16],glycan array binding signal (z-score) [17],glycan array binding signal (z-score) [18],glycan array binding signal (z-score) [19],glycan array binding signal (z-score) [20],glycan array binding signal (z-score) [21],glycan array binding signal (z-score) [22],glycan array binding signal (z-score) [23],glycan array binding signal (z-score) [24],glycan array binding signal (z-score) [25],glycan array binding signal (z-score) [26],glycan array binding signal (z-score) [27],glycan array binding signal (z-score) [28],glycan array binding signal (z-score) [29],glycan array binding signal (z-score) [30],glycan array binding signal (z-score) [31],glycan array binding signal (z-score) [32]
MAL (Maackia amurensis) (protein) SDELSFTINNFMPNQGDLLFQGVATVSPTGVLQLTSEENGQPLEYSVGRVLYTAPVRIWDSTTGAVASFSTSFTFVVKAARGASDGLAFFLAPPDSQIPSGSVSKYLGLFNNSNSDSSNQIVAVEFDTYFGHSYDPWDPNYRHIGIDVNGIESIKTVQWDWINGGVAFATITYLAPNKTLIASLVYPSNQTSFIVAASVDLKEILPEWVRVGFSAATGAPKAVETHDVRSWSFTSTLEANSPADVDN,-0.382,0.544,-0.348,-0.428,-0.272,4.98,4.51,4.96,5.35,0.345,-0.066,-0.353,-0.374,-0.221,-0.305,-0.392,-0.416,-0.394,0.057,-0.371,,,,,,,,,,,,
"Siglec-G (Mus musculus), Q80ZE3 (protein) MSLLLFLLSFLLDGPQGQMESYFLQVQRIVKAQEGLCIFVPCSFSSPEGKWLNRSPLYGYWFKGIRKPSLSFPVATNNKDKVLEWEARGRFQLLGDISKKNCSLLIKDVQWGDSTNYFFRMERGFERFSFKEEFRLQVEALTQKPDIFIPEVLEPGEPVTVVCLFSWTFNQCPAPSFSWMGDAVSFQESRPHTSNYSVLSFIPGLQHHDTELTCQLDFSRMSTQRTVRLRVAYAPRSLAISIFHDNVSVPDLHENPSHLEVQQGQSLRLLCTADSQPPATLSWVLEDQVLSWSSPVGSRTLALELPWVKAGDSGHYTCQAENRLGSQQHTLDLSVLYPPQDLRVTVSQANRTVLEILRNAISLPVLEGQSLCLVCVTYSNPPANVSWAWVTQTLIPIQSSEPGVLELPLVQREHEGEFTCAAQNPLGAQRISLSLSVHYPPQMSSPSCSWEAKGLHCNCSSRAWPAPSLRWRLGEGLLEGNSSNASFTVTFSSLGPWVNSSLSLLQELGPSLWLSCESWNTHGAQTTSVLLLPDKDSATAFSKGAVLGFGITALLALCLIVVIVKTLQKKGTQEEPSRPKLSRGSTILDYINVVPKTRSLARNWKAEPDAPSRSSPLDTHFPKPKKKQKDPHFTYPGCPDPTSSSQVPVSENNPEELHYAALNFSRLRLQETQDPQDTYSDYTEVRVH",-0.186,,,,,,,,,,,,,,,,,,,,1.54,-0.064,-0.268,-0.134,-0.21,-0.138,0.414,0.903,1,1.22,0.241,-0.022
